# Measurements as given in PubChem BioAssay (NCI).
# About 83,000 compounds went through this panel and 20% of them were active in at least one assay; those are over-represented in the sample as a whole.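 The endpoint reported here, percent growth, reads 100 for growth as untreated, 0 for no net growth and -100 for all cells dead.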 Values without a mark were called inactive. The source made the active and inactive calls. How the source made its calls: active means growth percent below 10; inactive means the rest.
# Assays:
# Assay in all cases: NCI-60 one-dose screen, 48 h (100 = growth as untreated, 0 = no growth, -100 = all killed)
# SK-MEL-2 melanoma = details: 10 µM unless noted
# EKVX NSCLC = details: 10 µM unless noted
# SN12C renal = details: 10 µM unless noted
# UO-31 renal = details: 10 µM unless noted
# TK-10 renal = details: 10 µM unless noted
# ACHN renal = details: 10 µM unless noted
# CAKI-1 renal = details: 10 µM
# A498 renal = details: 10 µM unless noted
# MOLT-4 leukemia = details: 10 µM unless noted
# SR leukemia = details: 10 µM unless noted
# RPMI-8226 leukemia = details: 10 µM unless noted
# OVCAR-8 ovarian = details: 10 µM unless noted
# OVCAR-5 ovarian = details: 10 µM unless noted
# OVCAR-4 ovarian = details: 10 µM unless noted
# SK-OV-3 ovarian = details: 10 µM unless noted
# IGROV1 ovarian = details: 10 µM unless noted
# OVCAR-3 ovarian = details: 10 µM unless noted
# HS 578T breast = details: 10 µM unless noted
# NCI/ADR-RES ovarian = details: 10 µM unless noted
# CCRF-CEM leukemia = details: 10 µM unless noted
Compound,growth (SK-MEL-2 melanoma),growth (EKVX NSCLC),growth (SN12C renal),growth (UO-31 renal),growth (TK-10 renal),growth (ACHN renal),growth (CAKI-1 renal),growth (A498 renal),growth (MOLT-4 leukemia),growth (SR leukemia),growth (RPMI-8226 leukemia),growth (OVCAR-8 ovarian),growth (OVCAR-5 ovarian),growth (OVCAR-4 ovarian),growth (SK-OV-3 ovarian),growth (IGROV1 ovarian),growth (OVCAR-3 ovarian),growth (HS 578T breast),growth (NCI/ADR-RES ovarian),growth (CCRF-CEM leukemia)
Cc1[nH]nc2ccc(-c3nc4cnc(N5CCN(C)CC5)cn4c3Nc3ccc(F)cc3Br)cc12,91.1%,86.1%,29.9%,50.4%,65%,48.3%,21%,82.3%,39.4%,4.63% (active),-6.49% (active),6.47% (active),80.3%,64.6%,97.4%,59.7%,10.5%,91.5%,49.4%,
CC(C)Sc1nc(NC2CC2)c(C#N)c(-c2ccccc2)n1,124%,101%,57.8%,48.5%,123%,29.1%,68%,64.5%,92.6%,,91%,84.9%,84.4%,-8.11% (active),78.6%,19.8%,,68.7%,74.5%,
COc1ccc(Cn2cc3c(c2-c2ccccc2)CCCc2cnoc2-3)cc1[N+](=O)[O-],60.4%,78.9%,82.2%,55.5%,109%,87.1%,50.5%,66.8%,47%,32.6%,59%,80.2%,93.4%,68.8%,74.8%,64%,,64.3%,42.5%,
O=C1c2c(c3c4cc(Br)ccc4[nH]c3c3ccc4ccccc4c23)C(=O)N1CCN1CCNCC1,113%,85.9%,84.8%,58.7%,148%,69.6%,66.1%,97.1%,4.47% (active),,-9.87% (active),57.3%,113%,103%,93.6%,68.5%,,115%,69.5%,3.91% (active)
C#C[C@]1(O)CC[C@H]2[C@@H]3CC=C4c5sc(Nc6cc(OC)ccc6OC)nc5CC[C@]4(C)[C@H]3CC[C@@]21C,31.8%,42.9%,49%,12.8%,84.7%,36.5%,28%,-28.3% (active),-5.93% (active),,,40.1%,56.7%,64.3%,5.82% (active),47.9%,59.2%,,55.6%,13.9%
COc1ccc(C(=O)c2c(N)c(C#N)cn2-c2cccc(OC)c2)cc1,28.8%,38.7%,32.4%,33.8%,69.2%,38.5%,30.5%,-1.17% (active),29.3%,,22.1%,34.2%,56.9%,63.1%,,32%,30.3%,11%,9.32% (active),18.1%
COc1ccc(S(=O)(=O)NCCCNc2nccc(-n3cnc4ccccc43)n2)cc1,103%,84.4%,92.4%,67.2%,103%,88.2%,68.8%,81.9%,77%,77.6%,78.6%,93.7%,99.6%,77.4%,96.2%,91.4%,105%,84.8%,105%,
Brc1cccc(/C=N/Nc2nc(N/N=C/c3cccc(Br)c3)nc(N3CCOCC3)n2)c1,2.64% (active),49%,44.2%,25.5%,66.8%,26.3%,15.4%,,10.2%,7.93% (active),34.2%,37.4%,72.4%,54.2%,92.9%,42.8%,42.4%,66.2%,41.8%,21%
O=C1c2c(c3c4cc(O)ccc4oc3c3[nH]c4ccccc4c23)C(=O)N1O,-71.6% (active),66.6%,17.1%,-40.1% (active),31.1%,-5.43% (active),-16.5% (active),-9.95% (active),4.76% (active),,4.71% (active),12.1%,72.5%,22%,-17% (active),0.286% (active),,,40.7%,
CN(C)C(=O)C1=NC(CO)C(=O)N(c2ccc(Cl)cc2)N1 (configuration not stated),99%,99.5%,105%,82.5%,91.1%,101%,92%,,103%,107%,101%,104%,96.5%,114%,114%,101%,110%,104%,104%,104%
CC(=O)Nc1ccc(NC(=O)Nc2cccc(-c3nc(-c4ccc(NC(=O)c5cccs5)cc4Cl)no3)c2)cc1C(F)(F)F,-61.4% (active),-35.9% (active),-64.5% (active),14.4%,-32.7% (active),3.84% (active),-73.2% (active),-87.9% (active),-0.998% (active),-7.39% (active),,-15.8% (active),-37.9% (active),-94.5% (active),-66% (active),-57.6% (active),-63.4% (active),-28.3% (active),55.5%,
CC(=O)C1=NN(c2ccc(Cl)cc2)C(=O)CN1C,102%,95.7%,102%,93%,91.2%,99.4%,95.7%,,107%,102%,115%,102%,95%,114%,113%,103%,123%,107%,105%,104%
O=C(CCCCCCN1CC(=O)N2[C@@H](c3ccccc3)c3[nH]c4ccccc4c3C[C@H]2C1=O)NO,68.4%,84.3%,78.4%,57.1%,69.4%,87.3%,65.5%,87.1%,20.9%,37.2%,26.7%,39.6%,58%,65.6%,70.1%,60.6%,55.5%,68.8%,77.9%,
Clc1ccc(-c2nc3ccc(/C(=N\N=C\c4ccccc4)c4ccccc4)cc3[nH]2)cc1,96.1%,93.4%,93.4%,83.3%,95.9%,92.1%,77.2%,65.7%,59.3%,,54.6%,85.6%,85.6%,77.8%,90.7%,104%,,,87.8%,71%
CC[C@]12C=CCN3CC[C@]4(C(=C(C(=O)OC)C1)Nc1cc5c(cc14)[C@@H]1[C@H](O5)[C@@H](O)[C@@]4(CC)CC(C(=O)OC)=C5Nc6cc(OC)ccc6[C@@]56CCN1[C@@H]46)[C@@H]32,32.1%,19.1%,16.4%,11.9%,14.1%,-42.5% (active),2.12% (active),-65.9% (active),,5.56% (active),-23.3% (active),19.5%,25.4%,31.2%,25%,6.73% (active),,11.6%,12.4%,5.92% (active)
Nc1nc(N)c2c(n1)NC(c1ccccc1)CC(c1ccc(Nc3nc(NCCO)nc(Nc4ccc(Cl)cc4)n3)cc1)=N2 (configuration not stated),71.9%,92.6%,49.4%,43.9%,63.7%,70.2%,61%,71.3%,1.48% (active),,-56.2% (active),-20% (active),111%,57.2%,116%,64.3%,,79.9%,48.4%,-11.2% (active)
C#C[C@]1(O)CC[C@H]2[C@@H]3CC=C4c5sc(-c6ccccn6)nc5CC[C@]4(C)[C@H]3CC[C@@]21C,70.7%,77.7%,87.2%,35.8%,104%,75.8%,87.7%,70.6%,21.7%,,,91.8%,94.2%,98.6%,76.8%,88.9%,88%,14.4%,89.8%,37.5%
